The results in this text go back to PubChem BioAssay (Tox21).

“And” between values parts separate entries of the source, which are not always exact repeats. Identical values can stand only once. Results filed as inconclusive are left out. A call without a number means that no potency is given here. The source made the active and inactive calls. Calls come from the whole dose curve; as a rule, active = well fitted curve in the direction sought with a large enough effect in the signal ratio in the repeat runs (not every such curve was filed as active); inconclusive = weak or mixed curves, or effect the other way; inactive = no such curve, though single readings can be large or run the other way; the % refers to the signal ratio.
Potency is the fitted concentration of half-maximal effect.

For the experiment, the target named is Estrogen receptor (Homo sapiens) (UniProt P03372). Description: qHTS assay to identify small molecule antagonists of the estrogen receptor alpha (ER-alpha) signaling pathway (AID 743069). As to conditions: HEK293 ER-alpha-UAS-bla, beta-lactamase ratio, antagonist mode; series mostly up to 69.4 µM. The source says: National Center for Advancing Translational Sciences [NCATS]
Estrogen receptor (Homo sapiens), sequence (P03372 whole entry, looked up): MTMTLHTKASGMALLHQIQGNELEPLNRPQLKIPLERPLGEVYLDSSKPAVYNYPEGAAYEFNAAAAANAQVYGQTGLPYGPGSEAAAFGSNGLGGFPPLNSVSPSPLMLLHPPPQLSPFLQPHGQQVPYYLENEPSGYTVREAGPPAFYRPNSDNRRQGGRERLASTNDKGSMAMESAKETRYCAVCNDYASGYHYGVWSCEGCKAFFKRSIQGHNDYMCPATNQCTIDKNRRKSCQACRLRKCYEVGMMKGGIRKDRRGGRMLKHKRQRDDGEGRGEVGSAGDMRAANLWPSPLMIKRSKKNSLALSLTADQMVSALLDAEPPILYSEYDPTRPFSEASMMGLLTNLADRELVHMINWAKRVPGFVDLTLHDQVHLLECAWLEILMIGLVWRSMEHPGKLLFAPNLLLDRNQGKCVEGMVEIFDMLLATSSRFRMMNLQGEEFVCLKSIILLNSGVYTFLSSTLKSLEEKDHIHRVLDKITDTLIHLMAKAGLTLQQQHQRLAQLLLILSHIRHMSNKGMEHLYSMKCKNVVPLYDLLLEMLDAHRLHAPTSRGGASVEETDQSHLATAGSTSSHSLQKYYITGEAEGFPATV
NIH Chemical Genomics Center [NCGC]
U.S. Environmental Protection Agency [EPA]
National Institutes of Environmental Health Sciences [NIEHS]
National Toxicology Program [NTP]
U.S. Food and Drug Administration [FDA]
Estrogen receptor (ER), a nuclear hormone receptor, plays an important role in development, metabolic homeostasis and reproduction. Two subtypes of ER, ER-alpha and ER-beta have similar expression patterns with some uniqueness in both types. Endocrine disrupting chemicals (EDCs) and their interactions with steroid hormone receptors like ER causes disruption of normal endocrine function. To identify the compounds that inhibit ER signaling, an ER-alpha-UAS-bla GripTiteTM cell line (Invitrogen, Carlsbad, CA, USA) containing a beta-lactamase reporter gene under the control of an Upstream Activator Sequence (UAS) stably integrated into HEK293 cells was used to screen the Tox21 10K compound library.
Tox21 Assay Protocol Summary:
ER-alpha-bla cells were cultured in assay medium containing 2% charcoal stripped FBS overnight in the culture flasks before the assay was performed. The cells were dispensed at 5,000 cells/5 uL of assay medium per well into black wall/clear-bottom 1536-well plates using a Multidrop Combi (ThermoFisher Scientific, Waltham, MA) dispenser. After the assay plates were incubated at a 37C and 5% CO2 for 4 hr, 23 nL of compounds dissolved in DMSO, positive controls or DMSO only was transferred to the assay plate by a Pintool station (Kalypsys, San Diego, CA), followed by addition of 1 uL of 17beta-estradiol in assay medium using a Flying Reagent Dispenser (Aurora Discovery, San Diego, CA). The plates were incubated at 37C and 5% CO2 for 18 hr. Then 1 uL of LiveBLAzerTM B/G FRET substrate was added using a Flying Reagent Dispenser, the plates were incubated at room temperature for 2 hours, and fluorescence intensity was measured by an Envision plate reader (PerkinElmer, Shelton, CT).
For orientation: In qHTS, concentration-response curves come from the screen itself.
On to `CCNCC(O)c1cccc(O)c1` (stereo not given), for which the Potency result was “inactive”. Next, `CNC(=O)OCC[N+](C)(C)C`: “inactive”; `CC(C)[C@H]1C(=O)N2CCC[C@H]2[C@]2(O)O[C@](NC(=O)[C@@H]3C[C@@H]4c5cccc6[nH]cc(c56)C[C@H]4N(C)C3)(C(C)C)C(=O)N12`: “inactive”.

In the case of `CN1[C@@H]2CC[C@H]1CC(OC1c3ccccc3CCc3ccccc31)C2` (stereo not given in full), the Potency result was “inactive”. In the case of `[S]=[Sb](=[S])[S][Sb](=[S])=[S]`, the Potency entry is “inactive”. Take `CN[C@@]1(c2ccccc2Cl)CCCCC1=O`: the Potency entry is “inactive”. Regarding `C=CCN(C1=NCCN1)c1c(Cl)cccc1Cl`, the Potency entry is “inactive”. Consider `CN1c2ccccc2C(NCCCCCCC(=O)O)c2ccc(Cl)cc2S1(=O)=O` (stereo not given), for which the Potency entry was “inactive”.

On to `NCC(O)c1cccc(O)c1` (stereo not given), for which the Potency entry was “inactive”. Next, `CCC(=O)O[C@]1(c2ccccc2)CCN(C)C[C@H]1C`: “inactive”; `CCOC(=O)C1(c2ccccc2)CCCN(C)CC1` (stereo not given): “inactive”; `COc1ccc2c(c1)C13CCCC[C@@H]1C(C2)N(C)CC3` (stereo not given in full): “inactive”.

Turning to `CC(=O)[C@H]1CC[C@H]2[C@@H]3CC[C@@H]4C[C@H](O)CC[C@]4(C)[C@H]3CC[C@]12C`, the Potency entry was “inactive”.

For `O=P(O)(O)C(Cl)(Cl)P(=O)(O)O`, the Potency result was “inactive”. Take `COc1ccc2c3c1O[C@H]1[C@@H](O)C=C[C@H]4[C@@H](C2)NCC[C@@]341`: the Potency entry was “inactive”.

Take `C=CCC1(C(C)CCC)C(=O)N=C(S)NC1=O` (stereo not given): the Potency entry is “inactive”. Then `F/C(COc1ccc2c(c1)[nH]c1ccccc12)=C1/CN2CCC1CC2`, with 19 µM [inhibitor] (active); and `CNC(C)C(O)c1ccc(O)cc1` (stereo not given), with “inactive”; and `CCCCC[C@@H](O)C1C(=O)OC(C)[C@H](O)/C=C/C=C/C=C/C=C/C=C(\C)C(O)C(O)C(O)C[C@H](O)C[C@H](O)C[C@H](O)C[C@H](O)C[C@@H]1O` (stereo not given in full), with “inactive”. Next, `Clc1ccc2c(c1)C(c1ccccc1)=NCc1nncn1-2`: “inactive”; `CC(C)=CCN1CC[C@]2(C)c3cc(O)ccc3C[C@H]1[C@H]2C`: “inactive”; `c1csc(C2(N3CCCCC3)CCCCC2)c1`: “inactive”. Consider `CC(=O)OO`, for which the Potency entry is “inactive”. With `CCC(C)(S(=O)(=O)CC)S(=O)(=O)CC`, the Potency entry is “inactive”. Then `C[C@H]1[C@H]2Cc3ccc(O)cc3[C@]1(C)CCN2CCc1ccccc1`, with “inactive”. As for `CCCC(=O)OC(C(Cl)(Cl)Cl)P(=O)(OC)OC` (stereo not given), the Potency entry is “inactive”. Turning to `C[C@]12CC[C@H](OS(=O)(=O)O)CC1=CC[C@@H]1[C@@H]2CC[C@]2(C)C(=O)CC[C@@H]12`, the Potency result is “inactive”.

Consider `CCC1(CC)C(=O)NC(=O)N(C)C1=O`, for which the Potency result was “inactive”. Next, `O=C1CCCCC1CN1CCCCC1` (stereo not given): “inactive”; `O=C1OC2(c3cc(Br)c(O)cc3Oc3c2cc(Br)c(O)[c]3[Hg])c2ccccc21` (stereo not given): “inactive”.

As for `c1ccccc1`, the Potency entry is “inactive”. Then `S=C(S)N1CCNCC1`, with “inactive”; and `CCOC(=O)C(O)(c1ccc(Cl)cc1)c1ccc(Cl)cc1`, with 55.5 µM [cytotoxic] (active) and 54.9 µM [inhibitor] (active).

For the compound `NC1=NC(=O)N2CC12` (stereo not given), the Potency entry was “inactive”. Next, `CCC1(c2cnc[nH]2)Cc2ccccc2C1`: “inactive”; `CN(C)[C@H](Cc1ccccc1)c1ccccc1`: “inactive”. Then `NC(=O)CN1CC(O)CC1=O` (stereo not given), with “inactive”.

Regarding `C[C@@H]1[C@H](O)[C@@H](C)/C=C/C=C/CC/C=C/C=C/C=C/C=C/[C@H](O[C@H]2O[C@@H](C)[C@H](O)[C@@H](N)[C@H]2O)CC2O[C@](O)(C[C@@H](O)[C@H](O)CC[C@@H](O)C[C@@H](O)C[C@@H](O)CC(=O)O[C@H]1C)C[C@H](O)[C@H]2C(=O)O`, the Potency result is “inactive”.

Turning to `CCC1(C)CC(=O)NC(=O)C1`, the Potency result is “inactive”.

Turning to `CCCSc1cc(OC)c(CCN)cc1OC`, the Potency entry is “inactive”.
